SMILES strings stand for the structures. ± gives the standard deviation.

The test system of the assay is RAW-Dual (murine macrophage reporter line). The assay can be described thus: IRF reporter (Lucia luciferase) activity fold change vs agonist alone; higher = enhanced IRF activity. The note with it: modulator concentration 10 µM; agonist: 3'3'-cGAMP 10 ug/mL. The essentials: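 In 384-well plates holding 50 000 RAW-Dual murine macrophage reporter cells per well, compound at 10 μM final was pre-incubated for 1 hour at 37 °C, after which a PRR agonist was added overnight. Supernatant SEAP read with QUANTI-Blue at 620 nm absorbance reported NF-κB, and Lucia luciferase read with QUANTI-Luc luminescence reported IRF. Fold change values come from dividing each reporter signal by the mean of agonist-only control wells on the same plate, averaged over replicate plates with propagated errors.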
Turning to `COc1cc(C2CC3CC2C(C)C3(C)C)ccc1O` (configuration not stated), the IRF reporter amounted to 0.926 ± 0.031.

As for `CCOc1ccc2nc(SC(c3ccccc3)c3ccccc3)sc2c1`, the IRF reporter is 1.01 ± 0.036.

As for `COc1c(C)cnc(Cn2cccc(-c3nc(C)no3)c2=O)c1C`, the IRF reporter came to 0.95 ± 0.033. In the case of `COc1ccc(C=C(NC(=O)c2ccccc2)C(=O)NCCC(=O)OCc2ccccc2)cc1` it was 0.841 ± 0.024. Consider `C=CCc1ccccc1OCC(O)CNC(C)C.Cl` (configuration not stated), for which the IRF reporter stood at 0.809 ± 0.029. Turning to `COc1ccc(OC)c(S(=O)(=O)NCC2CC(=O)N(c3ccc(Cl)cc3)C2)c1` (configuration not stated), the IRF reporter is 0.762 ± 0.035. For the molecule `O=[N+]([O-])c1ccc(C=CC=Nc2ccc(-c3nc4ccccc4s3)c(O)c2)cc1`, the IRF reporter stood at 0.746 ± 0.042.

Consider `c1ccc2nc3c(cc(N4CCOCC4)c4ccccc43)nc2c1`, for which the IRF reporter amounted to 0.924 ± 0.023. With `O=C(Cn1c(C(F)(F)F)nc2ccccc21)c1ccc(OC(F)F)cc1`, the IRF reporter came to 1.06 ± 0.061. Then `CCN(CC)CCOCCOC(=O)C1(c2ccccc2)CCCC1` [Prestw-387], with 0.684 ± 0.019. On to `COCCNc1nc(SCC(=O)Nc2cccc(C(F)(F)F)c2)nc2ccccc12`, for which the IRF reporter amounted to 0.601 ± 0.035. With `CC1(C)CC(=O)C2=C(C1)OC(N)=C(C#N)C21C(=O)Nc2ccc(Br)cc21` (configuration not stated), the IRF reporter amounted to 0.967 ± 0.032.

In the case of `O=c1c2ccccc2n(Cc2nc(-c3ccc(F)c(F)c3)no2)c(=O)n1C1CC1`, the IRF reporter was found to be 0.995 ± 0.074. As to `C[C@H](Oc1cc(-c2cnn(C3CCNCC3)c2)cnc1N)c1c(Cl)ccc(F)c1Cl`, the IRF reporter was found to be 1.03 ± 0.047. Consider `COc1ccc(Cl)cc1C(=O)NCCc1ccc(S(=O)(=O)NC(=O)NC2CCCCC2)cc1`, for which the IRF reporter was determined as 1.06 ± 0.052.

With `CS(=O)(=O)NCc1cccc(Oc2ccc(F)cc2)c1`, the IRF reporter was 1.1 ± 0.046. In the case of `COc1cccc(-n2c(SCc3ccc(F)cc3)nc3c([nH]c4ccccc43)c2=O)c1` it was 0.717 ± 0.033.

Source of the values: the supplement of paper PMC10646978.
